Measured values taken from PubChem BioAssay AID686979 (National Center for Advancing Translational Sciences (NCATS), 2013).
About 50,000 (12%) of roughly 420,000 compounds were called active. About 26% were inconclusive and are not listed. The full list was thinned out, with actives kept by preference. A number with no mark means an inactive call. The call rests on the fitted dose curve; in most records, active means well fitted inhibition curve with a large enough effect; inconclusive means small, poorly fitted or top-dose-only effect; inactive means flat fitted curve, though single readings scatter. Where a SMILES comes first, the peptide text is derived from it. [ ]: non-standard residue; d: D form. The star is where a group is joined. PhAc = O=C(Cc1ccccc1)*

test: qHTS for Inhibitors of human tyrosyl-DNA phosphodiesterase 1 (TDP1): qHTS in cells in presence of CPT; conditions: chicken DT40 Tdp1-/-;hTDP1 cells + 20 nM CPT, ATP luminescence, 48 h; series mostly up to 46.2 µM; activity change, negative = growth inhibition: at the top concentration; further: nearly all actives have a fitted effect of over 55% in size
How it was run: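 Cell growth measured by CellTiter-Glo luminescence after a minimum 48 h, 37 C compound exposure with 20 nM CPT in Tdp1-knockout DT40 cells stably expressing hTDP1, seeded 400/well; qHTS titration format.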
On the % scale 0 is the no-effect control and ±100 the full control effect; potency means the concentration at half of the fitted maximal effect.

SMILES | activity change, negative = growth inhibition | Potency
CCOc1cc(/C=C(\C#N)C(=O)Nc2ccccc2C)ccc1OCc1cc(=O)n2nc(CC)sc2n1 | -12.1% | 
COc1ccccc1CCC(=O)OCC(=O)N1CCN(S(=O)(=O)c2ccc(C)cc2C)CC1 |  | 25.9 µM (active)
CCCn1c(C)cc(/C=C(\C#N)C(=O)OCC(=O)N(C)c2c(N)n(Cc3ccccc3)c(=O)[nH]c2=O)c1C | -14% | 
COc1ccc(/C=C/c2noc(-c3ccccc3O)n2)cc1OC | -13.4% | 
COc1cc(-c2cc(C(=O)OCC(=O)Nc3ccc4c(c3)OCO4)c3ccccc3n2)cc(OC)c1OC |  | inactive
COc1ccc(-c2nc(CS(=O)CC(=O)NCc3ccccc3)c(C)o2)cc1OC (stereo not drawn) | -20.6% | 
CCOC(=O)c1[nH]c(C)c(CCC(=O)NCc2ccccc2C)c1C | -16.7% | 
CSc1ccc(S(=O)(=O)NCC(=O)OCC(=O)NC2(C#N)CCCCC2)cc1[N+](=O)[O-] | -3.09% | 
O=C(O)CCC(=O)N(Cc1ccccc1)Cc1ccccc1 | -9% | 
COc1ccccc1CNC(=O)C1Cc2ccccc2C(=O)O1 (stereo not drawn) | -13% | 
COC(=O)C[C@@H]1C=C[C@@H](NC(=O)c2ccc3c(c2)OCO3)[C@@H](CO)O1 | -1.27% | 
O=C(NN=CC=Cc1ccccc1)C(O)C(O)C(=O)NN=CC=Cc1ccccc1 (stereo not drawn) | 13.1% | 
O=C(Nc1cccc(-c2nc3ccccc3[nH]2)c1)c1ccc(C(=O)Nc2cccc(-c3nc4ccccc4[nH]3)c2)cc1 |  | 18.4 µM (active)
CC(C)(C)c1ccc(C(=O)NNC(=O)Cc2ccccc2)cc1 | -27.1% | 
COc1ccc(-c2cc(C(=O)NCCCN3CCOCC3)no2)cc1 | -4.72% | 
COc1ccc(-n2c(C)cc(C(=O)CN3C(=O)NC4(CCc5ccccc54)C3=O)c2C)cc1 (stereo not drawn) |  | 14.6 µM (active)
Cc1c(NC(=O)CSCc2ccccc2)cccc1C(=O)O | -1.33% | 
COc1ccccc1-c1nnc(-c2ccc(F)cc2)o1 | 6.98% | 
CCCC(C)C(=O)OCC(=O)Nc1c(Br)cc(C)cc1Br (stereo not drawn) | 3.63% | 
CC(C)C[C@@H](NC(=O)[C@H]1CCCN1C(=O)Cc1ccccc1)C(N)=O (PhAc-[dP]-[dL]-NH2) | -1.96% | 
S=C(Nc1cccc(Cl)c1)Nc1ccc2c(c1)OCCO2 | -30.1% | 
CCOC(=O)[C@H]1[C@H]2COc3ccccc3[C@@H]2N2C(=O)CN(Cc3ccccc3)C(=O)[C@@]12C | 2.35% | 
CCCCC(c1nnnn1CS(=O)(=O)c1ccc(C)cc1)N1CCC(C(N)=O)CC1 (stereo not drawn) | -8.84% | 
Cc1nnc(SCC(=O)N2CCOCC2)[nH]c1=O | 24% | 
CC(C)(C)c1cc(P(=O)(c2ccccc2)c2ccccc2)ccc1O | -13.8% | 
CN(C)S(=O)(=O)c1cccc(NC(=O)COC(=O)/C=C/c2cccs2)c1 | 8.48% | 
Cc1ccc(C)c(OCC(=O)N2CCN(C(=O)c3ccco3)CC2)c1 | -28.5% | 

SMILES | activity change, negative = growth inhibition | Potency
COc1cc(OC)cc(C(=O)Nc2nnc(SCC(=O)NCC3CCCO3)s2)c1 (stereo not drawn) | -19.8% | 
O=C(C[C@H]1C(=O)N(c2ccc(F)c(F)c2)C[C@@H]1Cc1ccccc1)Nc1ccccc1 |  | 11.2 µM (active)
CCCNC(=O)c1cnc(-c2ccccc2)nc1-c1ccccc1 | -2.24% | 
CCN(CC(=O)N1CCCC1)S(=O)(=O)c1ccc(F)cc1 | -1.44% | 
Cc1cc(N2CCN(c3cccc(C(F)(F)F)c3)CC2)n2nc(-c3ccccc3)nc2n1 | -1.02% | 
CC(C)n1cnc2c(Nc3cccc(Cl)c3)nc(N(CCO)CCCO)nc21 |  | 10.3 µM (active)
O=c1[nH]c2c(c(=O)n1-c1ccccc1)CCO2 | -15.9% | 
CCc1ccc(S(=O)(=O)c2nnn3c2nc(N2CCN(CC)CC2)c2sccc23)cc1 | 0.519% | 
CCCCc1ccc(NS(=O)(=O)c2cccc(C(=O)N3CCCN(C)CC3)c2)cc1 |  | 23.1 µM (active)
Cc1ccc(NC(=O)[C@H](Cc2ccccc2)NC(=O)C2CCNCC2)cc1 | -4.44% | 
O=S(=O)(c1ccccc1)c1nc(Cc2ccccc2)oc1N1CCOCC1 | 1.8% | 
O=C(Oc1ccc(-c2nc(-c3ccccn3)no2)cc1)c1ccccc1 |  | 8.2 µM (active)
Nc1cccc(S(=O)(=O)Nc2ccc(SC(F)F)cc2)c1 | -8.22% | 
COc1cccc(OC)c1C(=O)NC(=S)NCc1ccco1 | -1.27% | 
COc1ccc(NC(=O)C(=O)NCc2ccco2)cc1 | -4.67% | 
O=C(COC(=O)c1ccc([N+](=O)[O-])cc1Cl)NC(=O)c1ccccc1 | 1.48% | 
Cc1[nH]c2ccccc2c1C(=O)COC(=O)C(C)C | -4.53% | 
CCCNC(=O)c1onc(CSc2ccc(F)cc2)c1C(=O)NC(C)C | -1.26% | 
OCCCNc1nccc(-c2cc(Nc3cccc(Cl)c3)ncn2)n1 |  | 1.16 µM (active)
COc1ccccc1C(=O)NCC(=O)OCC(=O)NNC(=O)c1ccc(Br)cc1 | 3.59% | 
Cc1csc(NC(=O)CSc2nnc(-c3cccnc3)o2)n1 | -4.05% | 
COc1cccc(C(=O)NNC(=O)/C=C/c2ccccc2)c1 | -5.33% | 
Cc1c(C)c(C)c(S(=O)(=O)N2CCC3(CC2)OCCO3)c(C)c1C | -19.7% | 
Cn1c(C(=O)NCCc2ccsc2)cc2c(=O)n(C)c3ccccc3c21 |  | 18.4 µM (active)
CC1(C)C2CCC1(CS(=O)(=O)NCCc1c[nH]c3ccccc13)C(=O)C2 (stereo not drawn) | -2.02% | 
CC(=O)c1c(C)n(S(=O)(=O)c2ccc(Cl)cc2)c2ccc(NS(=O)(=O)c3ccc(Cl)cc3)cc12 |  | 10.3 µM (active)
